# Source: PubChem BioAssay AID1159580 (chemical genetic matrix, 2015)
# The campaign covered roughly 5,500 compounds. About 2,000 (36%) were called active. Not shown: some 18% with an inconclusive outcome. Some of the results follow. Values without a mark were called inactive. Rule as the data show it: active = normalized growth mostly below about 0.91 (no sharp cut-off); inconclusive = no clear call, values can overlap the other calls; inactive = mostly above about 0.92.
# Experiment: chemical genetic growth profiling, strain panel (AID 1159580);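 also: tested at 20 µM; growth read once vehicle control cultures reached saturation at 30 °C; 1 = growth at the plate median or of vehicle wells; lower values mean less growth of the strain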
# Settings: growth OD
smiles,measurement,setting,value
NC(=O)c1cc([N+](=O)[O-])cc([N+](=O)[O-])c1,normalized growth,"S. cerevisiae deletion strains, locus YJR075W, strain HOC1, stronger effect = lower value",1
same,normalized growth,"S. cerevisiae deletion strains, locus YKL009W, strain mrt4, stronger effect = lower value",0.985
same,normalized growth,"S. cerevisiae deletion strains, locus YKL068W, stronger effect = lower value",1
same,normalized growth,"S. cerevisiae deletion strains, locus YKL085W, strain MDH1 (second series), stronger effect = lower value",0.999
same,normalized growth,"S. cerevisiae deletion strains, locus YKL085W, strain MDH1, stronger effect = lower value",0.999
same,normalized growth,"S. cerevisiae deletion strains, locus YKL160W, strain elf1, stronger effect = lower value",1.01
same,normalized growth,"S. cerevisiae deletion strains, locus YKL190W, strain CNB1, stronger effect = lower value",1.01
same,normalized growth,"S. cerevisiae deletion strains, locus YKR001C, strain vps1, stronger effect = lower value",0.997
same,normalized growth,"S. cerevisiae deletion strains, locus YKR026C, strain gcn3, stronger effect = lower value",1.02
same,normalized growth,"S. cerevisiae deletion strains, locus YKR091W, strain srl3, stronger effect = lower value",1.02
same,normalized growth,"S. cerevisiae deletion strains, locus YLL001W, strain dnm1, stronger effect = lower value",1.06
same,normalized growth,"S. cerevisiae deletion strains, locus YLL026W, stronger effect = lower value",1.01
same,normalized growth,"S. cerevisiae deletion strains, locus YLL041C, strain sdh2, stronger effect = lower value",1
same,normalized growth,"S. cerevisiae deletion strains, locus YLR027C, strain aat2, stronger effect = lower value",0.989
same,normalized growth,"S. cerevisiae deletion strains, locus YLR039C, strain RIC1, stronger effect = lower value",1.24
same,normalized growth,"S. cerevisiae deletion strains, locus YLR058C, strain SHM2, stronger effect = lower value",1.01
same,normalized growth,"S. cerevisiae deletion strains, locus YLR102C, strain apc9, stronger effect = lower value",1
same,normalized growth,"S. cerevisiae deletion strains, locus YLR113W, strain HOG1, stronger effect = lower value",0.988
same,normalized growth,"S. cerevisiae deletion strains, locus YLR221C, strain rsa3, stronger effect = lower value",1.02
same,normalized growth,"S. cerevisiae deletion strains, locus YLR258W, strain gsy2, stronger effect = lower value",1
same,normalized growth,"S. cerevisiae deletion strains, locus YLR262C, strain YPT6 (second series), stronger effect = lower value",1.11
same,normalized growth,"S. cerevisiae deletion strains, locus YLR262C, strain YPT6, stronger effect = lower value",1.2
same,normalized growth,"S. cerevisiae deletion strains, locus YLR268W, strain sec22, stronger effect = lower value",0.963
same,normalized growth,"S. cerevisiae deletion strains, locus YLR320W, strain mms22, stronger effect = lower value",1.01
same,normalized growth,"S. cerevisiae deletion strains, locus YLR330W, strain CHS5, stronger effect = lower value",1.02
same,normalized growth,"S. cerevisiae deletion strains, locus YLR342W, strain FKS1 (second series), stronger effect = lower value",1.02
same,normalized growth,"S. cerevisiae deletion strains, locus YLR342W, strain FKS1, stronger effect = lower value",1.02
same,normalized growth,"S. cerevisiae deletion strains, locus YLR357W, strain rsc2, stronger effect = lower value",1
same,normalized growth,"S. cerevisiae deletion strains, locus YLR370C, strain arc18, stronger effect = lower value",1.02
same,normalized growth,"S. cerevisiae deletion strains, locus YLR371W, strain rom2, stronger effect = lower value",0.998
same,normalized growth,"S. cerevisiae deletion strains, locus YLR384C, strain iki3, stronger effect = lower value",1.02
same,normalized growth,"S. cerevisiae deletion strains, locus YLR418C, strain cdc73, stronger effect = lower value",0.861
same,normalized growth,"S. cerevisiae deletion strains, locus YML016C, strain PPZ1, stronger effect = lower value",1.03
same,normalized growth,"S. cerevisiae deletion strains, locus YML032C, strain rad52, stronger effect = lower value",0.974
same,normalized growth,"S. cerevisiae deletion strains, locus YML120C, strain ndi1, stronger effect = lower value",1.02
same,normalized growth,"S. cerevisiae deletion strains, locus YML124C, strain tub3, stronger effect = lower value",0.998
same,normalized growth,"S. cerevisiae deletion strains, locus YMR058W, strain fet3, stronger effect = lower value",0.955
same,normalized growth,"S. cerevisiae deletion strains, locus YMR078C, strain ctf18, stronger effect = lower value",0.999
same,normalized growth,"S. cerevisiae deletion strains, locus YMR125W, strain sto1, stronger effect = lower value",1.01
same,normalized growth,"S. cerevisiae deletion strains, locus YMR129W, stronger effect = lower value",1.02
same,normalized growth,"S. cerevisiae deletion strains, locus YMR205C, strain PFK2, stronger effect = lower value",1.04
same,normalized growth,"S. cerevisiae deletion strains, locus YMR223W, strain ubp8, stronger effect = lower value",0.979
same,normalized growth,"S. cerevisiae deletion strains, locus YMR231W, strain pep5, stronger effect = lower value",1.01
same,normalized growth,"S. cerevisiae deletion strains, locus YMR307W, strain GAS1, stronger effect = lower value",0.972
same,normalized growth,"S. cerevisiae deletion strains, locus YNL067W, strain RPL9B, stronger effect = lower value",0.999
same,normalized growth,"S. cerevisiae deletion strains, locus YNL071W, strain lat1, stronger effect = lower value",0.998
same,normalized growth,"S. cerevisiae deletion strains, locus YNL128W, strain TEP1, stronger effect = lower value",0.982
same,normalized growth,"S. cerevisiae deletion strains, locus YNL183C, strain NPR1, stronger effect = lower value",0.935
same,normalized growth,"S. cerevisiae deletion strains, locus YNL209W, strain ssb2, stronger effect = lower value",1.01
same,normalized growth,"S. cerevisiae deletion strains, locus YNL233W, strain BNI4, stronger effect = lower value",1.01
same,normalized growth,"S. cerevisiae deletion strains, locus YNL248C, strain rpa49, stronger effect = lower value",0.879 (active)
same,normalized growth,"S. cerevisiae deletion strains, locus YNL250W, strain rad50, stronger effect = lower value",1.01
same,normalized growth,"S. cerevisiae deletion strains, locus YNL271C, strain bni1, stronger effect = lower value",0.974
same,normalized growth,"S. cerevisiae deletion strains, locus YNL298W, strain CLA4, stronger effect = lower value",0.983
same,normalized growth,"S. cerevisiae deletion strains, locus YNL307C, strain MCK1, stronger effect = lower value",0.979
same,normalized growth,"S. cerevisiae deletion strains, locus YNL322C, strain KRE1 (second series), stronger effect = lower value",1.04
same,normalized growth,"S. cerevisiae deletion strains, locus YNL322C, strain KRE1, stronger effect = lower value",1.02
same,normalized growth,"S. cerevisiae deletion strains, locus YNR049C, strain mso1, stronger effect = lower value",1.01
same,normalized growth,"S. cerevisiae deletion strains, locus YNR052C, strain pop2, stronger effect = lower value",0.985
same,normalized growth,"S. cerevisiae deletion strains, locus YOL006C, strain TOP1, stronger effect = lower value",0.927
same,normalized growth,"S. cerevisiae deletion strains, locus YOL012C, strain htz1",0.763
same,normalized growth,"S. cerevisiae deletion strains, locus YOL147C, strain pex11, stronger effect = lower value",0.998
same,normalized growth,"S. cerevisiae deletion strains, locus YOR001W, strain rrp6, stronger effect = lower value",0.984
same,normalized growth,"S. cerevisiae deletion strains, locus YOR061W, strain CKA2, stronger effect = lower value",1.01
same,normalized growth,"S. cerevisiae deletion strains, locus YOR069W, strain VPS5, stronger effect = lower value",1.01
same,normalized growth,"S. cerevisiae deletion strains, locus YOR070C, strain gyp1, stronger effect = lower value",1
same,normalized growth,"S. cerevisiae deletion strains, locus YOR080W, strain dia2, stronger effect = lower value",1.02
same,normalized growth,"S. cerevisiae deletion strains, locus YOR083W, strain WHI5, stronger effect = lower value",1.02
same,normalized growth,"S. cerevisiae deletion strains, locus YOR106W, strain vam3, stronger effect = lower value",1
same,normalized growth,"S. cerevisiae deletion strains, locus YOR136W, strain idh2, stronger effect = lower value",0.993
same,normalized growth,"S. cerevisiae deletion strains, locus YOR144C, strain elg1, stronger effect = lower value",0.998
same,normalized growth,"S. cerevisiae deletion strains, locus YOR184W, strain ser1, stronger effect = lower value",0.976
same,normalized growth,"S. cerevisiae deletion strains, locus YOR231W, strain MKK1, stronger effect = lower value",0.963
same,normalized growth,"S. cerevisiae deletion strains, locus YOR265W, strain rbl2, stronger effect = lower value",1
same,normalized growth,"S. cerevisiae deletion strains, locus YOR270C, strain vph1, stronger effect = lower value",1.02
same,normalized growth,"S. cerevisiae deletion strains, locus YOR290C, strain snf2, stronger effect = lower value",1.01
same,normalized growth,"S. cerevisiae deletion strains, locus YOR316C, strain cot1, stronger effect = lower value",0.995
same,normalized growth,"S. cerevisiae deletion strains, locus YPL051W, strain arl3, stronger effect = lower value",0.97
same,normalized growth,"S. cerevisiae deletion strains, locus YPL055C, strain LGE1, stronger effect = lower value",0.96
same,normalized growth,"S. cerevisiae deletion strains, locus YPL078C, strain atp4, stronger effect = lower value",1.01
same,normalized growth,"S. cerevisiae deletion strains, locus YPL106C, strain sse1, stronger effect = lower value",1.02
same,normalized growth,"S. cerevisiae deletion strains, locus YPL240C, strain hsp82, stronger effect = lower value",1.01
same,normalized growth,"S. cerevisiae deletion strains, locus YPL241C, strain CIN2, stronger effect = lower value",1.03
same,normalized growth,"S. cerevisiae deletion strains, locus YPL256C, strain CLN2, stronger effect = lower value",0.965
same,normalized growth,"S. cerevisiae deletion strains, locus YPR119W, strain clb2, stronger effect = lower value",1
same,normalized growth,"S. cerevisiae deletion strains, locus YPR141C, strain kar3, stronger effect = lower value",1
same,normalized growth,"S. cerevisiae deletion strains, locus YPR163C, strain tif3, stronger effect = lower value",0.995
same,normalized growth,"S. cerevisiae deletion strains, locus YPR167C, strain met16, stronger effect = lower value",0.992
same,normalized growth,"S. cerevisiae deletion strains, strain wtn01, stronger effect = lower value",0.98
same,normalized growth,"S. cerevisiae strains, strain wild type, stronger effect = lower value",1.01
